Assay [1] concerns the target Tumor necrosis factor receptor superfamily member 10B (Homo sapiens) (UniProt O14763). Description: caspase-8 TRAIL sensitization, hit retest, confirmation, cell-based, NB7+caspase-8, with/without TRAIL, luminescence panel (AID 651596). The following applies: NB7 neuroblastoma + caspase-8, TRAIL sensitization, luminescence viability, with TRAIL, mean of runs, at 10 µM, stronger effect = higher value.

Assay in assay [2]: as above
The following applies: NB7 neuroblastoma + caspase-8, without TRAIL, luminescence viability, without TRAIL, mean of runs, at 10 µM.

Tumor necrosis factor receptor superfamily member 10B (Homo sapiens), sequence (O14763 whole entry, looked up): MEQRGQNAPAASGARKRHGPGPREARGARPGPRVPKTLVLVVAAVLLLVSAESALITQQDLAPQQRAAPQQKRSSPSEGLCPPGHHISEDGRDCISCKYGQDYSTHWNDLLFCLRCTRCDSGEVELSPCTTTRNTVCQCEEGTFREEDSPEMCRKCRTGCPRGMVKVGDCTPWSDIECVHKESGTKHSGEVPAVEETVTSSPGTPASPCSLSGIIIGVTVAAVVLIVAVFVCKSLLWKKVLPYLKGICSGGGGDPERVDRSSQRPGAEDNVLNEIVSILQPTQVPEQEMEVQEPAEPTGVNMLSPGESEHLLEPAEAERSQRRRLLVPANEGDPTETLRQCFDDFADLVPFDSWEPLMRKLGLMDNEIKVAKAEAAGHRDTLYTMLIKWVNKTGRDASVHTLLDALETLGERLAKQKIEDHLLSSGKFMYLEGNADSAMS

Consider `O=C(c1cc(-c2ccc(Cl)cc2Cl)on1)N1CCOCC1`, for which the activity in assay [1] is 53.3%; in assay [2], 60.3%.

For the compound `Cn1c(-c2ccc(Br)o2)nc2ccccc21`, the activity in assay [1] was determined as 57.9%; in assay [2], 61.8%.

In the case of `Nc1nn2cc(-c3ccccc3)nc2c2ccccc12`, the figures for the activity in assay [1] and in assay [2] were 54.7% and 53.4%, respectively.

Consider `O=C(N/N=C/c1cccc(O)c1)c1ccc2c(c1)OCCO2`, for which the activity was 93.8% in assay [1] and 90.7% in assay [2].

As for `COc1ccc(-c2ccc(NC(=O)c3ccco3)cc2)nn1`, the activity in assay [1] came to 91%; in assay [2] it was 89.9%.

As for `O=C(N/N=C/c1cn(-c2ccccc2)nc1-c1cc2ccccc2o1)c1cccnc1`, the activity turned out to be 61.2% in assay [1] and 50.2% in assay [2].

Consider `COc1ccc(/C(N)=N/OC(=O)CC2CCCCC2)cc1OC`, for which the activity is 83.4% in assay [1] and 78.2% in assay [2].

With `NC(=O)c1ccsc1NC(=O)c1ccc2c(c1)CCCC2`, the results for the activity in assay [1] and in assay [2] were 89.5% and 86.7%, respectively.

As to `CSc1nnc(NC(=O)c2nc(S(=O)(=O)Cc3cccc(C)c3)ncc2Cl)s1`, the activity in assay [1] was 93%; in assay [2], 88.3%.

In the case of `Cn1cccc1/C=C1\CCc2ccccc2C1=O`, the figures for the activity in assay [1] and in assay [2] were 63.4% and 51.8%, respectively.

`Cc1ccc(NC(=S)c2nc3ccccc3s2)cc1`: the activity in assay [1] worked out at 30.7%; in assay [2], 33.8%.

Take `CCCCCCCCOC(=O)c1cc([N+](=O)[O-])c(Sc2ncnc3nc[nH]c23)c([N+](=O)[O-])c1`: the figures for the activity in assay [1] and in assay [2] were 64.1% and 62%, respectively.

For `O=C(Nc1cccnc1Cl)c1ccc2c(Cl)c3c(nc2c1)CCC3`, the results for the activity in assay [1] and in assay [2] were 78.5% and 78.4%, respectively.

On to `CC1(C)Cc2c(sc(NC(=O)COc3cccc4ccccc34)c2C#N)C(C)(C)N1`, for which the activity in assay [1] was 85.3%; in assay [2] it was 94.1%.

For `O=c1c2ccccc2oc2ccc(NCCCn3ccnc3)cc12`, the activity in assay [1] was 44%; in assay [2] it was 30.3%.

Regarding `CCOC(=O)CSc1nc2cc(C)ccc2cc1C#N`, the activity in assay [1] is 39.8%; in assay [2], 38.4%.

With `Cc1nc(-c2ccc(NC(=O)c3cccs3)cc2)cs1`, the values for the activity in assay [1] and in assay [2] were 83.1% and 83.7%, respectively.

Consider `C/C(=N\NC(=O)c1ccc(Cl)cc1)c1cccs1`, for which the activity was found to be 80.1% in assay [1] and 81.4% in assay [2].

As to `CCOC(=O)C1CCN(C(=O)C2c3ccccc3C(=O)N(C)C2c2ccc(OC)cc2)CC1` (stereo not given), the activity in assay [1] came to 66.1%; in assay [2], 60.9%.

For the compound `O=C(Nc1nc2cc3c(cc2s1)OCO3)c1ccco1`, the activity in assay [1] stood at 79.5%; in assay [2], 93.1%.

Regarding `O=C(Nc1nc2cc3c(cc2s1)OCCO3)c1cccs1`, the activity was 66.6% in assay [1] and 64.6% in assay [2].

Consider `C/C(=N\NC(=O)c1cccc(O)c1)c1cccc(NC(=O)c2ccc(F)cc2)c1`, for which the activity in assay [1] was 74.5%; in assay [2], 77.4%.

In the case of `Cc1ccc(-c2nn3c(C)nnc3c3ccccc23)cc1S(=O)(=O)NCc1ccccc1`, the activity turned out to be 48.2% in assay [1] and 51.6% in assay [2].

For `O=Cc1s/c(=N\S(=O)(=O)c2ccccc2)n(CCCCl)c1Cl`, the activity was determined as 94.2% in assay [1] and 88.6% in assay [2].

For `N/C(=N\OC(=O)c1cccc(Br)c1)c1ccc(Br)cc1`, the activity in assay [1] is 78.1%; in assay [2] it was 90.1%.

As for `c1c2c(cc3sc(N4CCCCC4)nc13)OCO2`, the activity in assay [1] worked out at 56%; in assay [2], 44.2%.

Turning to `COc1ccc2[nH]c(C(=O)Nc3cccc(C)n3)cc2c1`, the activity in assay [1] stood at 58.8%; in assay [2] it was 59.5%.

Take `O=C(Nc1ccc(NC(=O)c2ccccc2F)cn1)c1ccco1`: the activity in assay [1] was found to be 66.8%; in assay [2] it was 58.3%.

`Cc1nc(-c2ccc(C(=O)Nc3cccc(F)c3)cc2)cs1`: the activity in assay [1] worked out at 76.6%; in assay [2] it was 73.5%.

Regarding `CCCCCCCCCCCCCCCC[n+]1ccc(C(N)=O)cc1`, the activity came out at 92.1% in assay [1] and 88.5% in assay [2].

As to `C/C(=N\NC(=O)c1ccc(O)cc1)c1cccc(NC(=O)c2ccc(Cl)cc2)c1`, the activity in assay [1] was 74.3%; in assay [2], 77.2%.

In the case of `CN1CC(=O)N2C(c3ccc(Cl)cc3)c3[nH]c4ccccc4c3C[C@H]2C1=O` (stereo not given in full), the activity stood at 94.7% in assay [1] and 92.8% in assay [2].

On to `CCN1CCN(Cc2ccc(NC(=O)c3cc(NC(=O)c4cc5cccc(OC)c5o4)cc(OC)c3)cc2C(F)(F)F)CC1`, for which the figures for the activity in assay [1] and in assay [2] were 59.2% and 79.5%, respectively.

On to `Cc1ccc(NC(=O)N2CCc3ccccc32)cc1C`, for which the results for the activity in assay [1] and in assay [2] were 71.9% and 66.1%, respectively.

`Cc1nn(-c2ccccc2)c(Cl)c1CN(C(=O)CCl)c1cccc2ccccc12`: the activity came out at 98.8% in assay [1] and 99.7% in assay [2].

Take `Cc1ccc(-c2cc3nc4c(c(=O)n3[nH]2)CCCC4)cc1`: the activity in assay [1] turned out to be 55.2%; in assay [2], 54.7%.

As to `Cc1ccc(/C(N)=N/OC(=O)c2ccc(F)cc2)cc1`, the activity amounted to 96.3% in assay [1] and 92.5% in assay [2].

Take `Cc1cccc(NC(=O)c2cc3ccccc3c(=O)o2)n1`: the activity in assay [1] stood at 60.3%; in assay [2] it was 68.3%.

For the compound `O=C(Nc1cc(C(F)(F)F)cc(C(F)(F)F)c1)Nc1cnn(-c2ccc([N+](=O)[O-])cc2)c1C(F)(F)F`, the activity in assay [1] came to 74.2%; in assay [2], 63%.

For the compound `COc1cc(SC)ccc1C(=O)Nc1nccs1`, the activity was determined as 83.3% in assay [1] and 84.3% in assay [2].

On to `Cc1cc2[nH]c3c4ccccc4nc(C)c3c2cc1C`, for which the activity came out at 99.5% in assay [1] and 99.8% in assay [2].

In the case of `CC1(C)N=C(N)N=C(N)N1c1ccc(OCCCOc2ccccc2)c(Cl)c1`, the activity was determined as 59.8% in assay [1] and 64.1% in assay [2].

With `Fc1cccc(CSc2nc3ccncc3[nH]2)c1`, the activity in assay [1] was 55.2%; in assay [2] it was 54.4%.

Regarding `O=C(Nc1ncc(Cc2ccccc2)s1)c1cccs1`, the activity is 74.1% in assay [1] and 75% in assay [2].

For `O=c1[nH]c(Nc2nc3ccccc3o2)nc2c1CCCC2`, the figures for the activity in assay [1] and in assay [2] were 79.8% and 57%, respectively.

Source of the values: PubChem BioAssay.
